JMJD2A Tudor inh: qHTS Assay for Inhibitors of JMJD2A-Tudor Domain. Potency, µM (highest dose often 114 µM), for inactives: at the highest dose activity change, negative = inhibition, hits mostly inhibitors. AID 504339, 2011. Lysine-specific demethylase 4A (Homo sapiens), O75164. hit rate 4.4% among 390,000. AlphaScreen JMJD2A-Tudor / H3K4me3 peptide binding; further: on the % scale 0 is the no-effect control and ±100 the full control effect; nearly all actives have a fitted effect of over 50% in size
L3MBTL1 block: qHTS Assay for the Inhibitors of L3MBTL1; Lethal(3)malignant brain tumor-like protein 1 (Homo sapiens), Q9Y468; AlphaScreen L3MBTL1–H3K9me1 peptide binding; Potency, µM (doses to about 57.1 µM), for inactives: at the top dose activity, negative = inhibition, most hits filed as inhibitors; AID 485360, 2010; hit rate 0.66% among 230,000; further: on the % scale 0 is the no-effect control and ±100 the full control effect; nearly all actives have a fitted effect of over 60% in size
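First, the protein-peptide complex forms for 30 min at room temperature (L3MBTL1 50 nM, biotinylated H3K9me1 peptide 75 nM). Next, compounds are pin-transferred and incubated 30 min. Finally, AlphaScreen beads are added and read after 30 min.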
HP1b chromo inh: HTS for Inhibitors of HP1-beta Chromodomain Interactions with Methylated Histone Tails; Chromobox protein homolog 1 (Homo sapiens), P83916; AlphaScreen HP1-beta / biotin-H3K9me3 peptide binding; Potency, µM (series often up to 114 µM), without a hit: at the highest dose activity change, negative = inhibition, usual class: inhibitors; hit rate 0.56% among 390,000; further: nearly all actives have a fitted effect of over 70% in size
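HP1-beta protein (50 nM final) preincubated 30 min at room temperature with biotinylated H3(1-18)K9me3 peptide (50 nM) in PBS pH 7.4, 0.01% Tween-20, then compound added for 30 min. AlphaScreen streptavidin donor/nickel chelate acceptor beads (10 ug/mL final), 30 min dark, luminescence read.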
G9a block: qHTS Assay for Inhibitors of Histone Lysine Methyltransferase G9a; G9a H3K9 monomethylation, AlphaScreen, 2 h; Potency, µM (top dose mostly 102 µM), inactives show at the top dose activity, negative = inhibition, usual class: inhibitors; Histone-lysine N-methyltransferase EHMT2 (Homo sapiens), Q96KQ7; hit rate 8.8% among 350,000; further: on the % scale 0 is the no-effect control and ±100 the full control effect; nearly all actives have a fitted effect of over 75% in size
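Chemiluminescent proximity detection of H3K9 monomethylation, read after 10 min bead incubation in the dark. Reaction: 20 nM G9a, 500 nM biotin-H3K9 peptide, 20 uM SAM cofactor, 2 h, room temperature, following 15 min enzyme-compound preincubation.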
BAZ2B block: qHTS Assay for Inhibitors of BAZ2B | AlphaScreen BAZ2B-H3K14Ac peptide displacement | Potency, µM (titrated, usually from 114 µM), for inactives: at the top dose activity change, negative = inhibition, usual class: inhibitors | AID 504333, 2011 | hit rate 4.4% among 360,000; further: on the % scale 0 is the no-effect control and ±100 the full control effect; nearly all actives have a fitted effect of over 60% in size
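AlphaScreen displacement: compounds (up to 110uM) incubated 30 min at room temperature with a preformed 50 nM BAZ2B/50 nM biotinylated H3K14Ac peptide complex in PBS pH 7.4 with Tween-20. Donor and acceptor beads at 10 ug/mL final added, 20 min light-protected before reading.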
* = called active by the depositor; [ ] = dose if it differs, or a comment. Hits are enriched below; roughly 11% of the tested compounds scored in any of these assays. The call rests on the fitted dose curve; in most records, active means well fitted inhibition curve with a large enough effect; inconclusive means small, poorly fitted or top-dose-only effect; inactive means no such curve, though single readings can be large or run the other way. Potency means the concentration at half of the fitted maximal effect.

What do the screens show for `O=C1CCN=C(Nc2ccc(F)cc2)N1Cc1ccccc1`?
JMJD2A Tudor inh: -19%[57.1 µM]; HP1b chromo inh: 35%; G9a block: 40µM*; BAZ2B block: inconclusive

Results for Cc1cc(C)n2nc(C(=O)OCC(=O)N(C)C3CCS(=O)(=O)C3)nc2n1 (stereo unspecified) ?
JMJD2A Tudor inh: -7%; L3MBTL1 block: 0%; HP1b chromo inh: 24%; G9a block: -2%[12.7 µM]; BAZ2B block: 13%

What do the screens show for `S=c1ncc2[nH]c(=S)[nH]c2[nH]1`?
JMJD2A Tudor inh: 11µM*; HP1b chromo inh: inconclusive

Results for Cc1ccccc1-n1c(-c2ccc(=O)[nH]n2)n[nH]c1=S ?
JMJD2A Tudor inh: inconclusive; L3MBTL1 block: 3%; HP1b chromo inh: -2%; G9a block: 18µM*; BAZ2B block: inconclusive

Results for O=C1N(Cc2ccccc2)CC2(Br)COCOC12O (stereo unspecified) ?
JMJD2A Tudor inh: 3.5µM*; HP1b chromo inh: 7.1µM*

What do the screens show for `Cc1ccc(C2C(C#N)=C(N)SC(N)=C2C#N)o1`?
L3MBTL1 block: -19%; G9a block: 1.6µM*

Results for CN1c2ccccc2Oc2nnc(Cl)cc21 ?
JMJD2A Tudor inh: -16%; L3MBTL1 block: 8%; HP1b chromo inh: 4%; G9a block: 7%; BAZ2B block: -10%

What do the screens show for `CCOc1ccc(-n2c(C)nc3cc(C(=O)NC4CCCC4)ccc32)cc1`?
JMJD2A Tudor inh: -13%; HP1b chromo inh: 34%; G9a block: inconclusive; BAZ2B block: -3%

How did O=C1SCCN1N=Cc1ccc([N+](=O)[O-])o1 do in these assays?
JMJD2A Tudor inh: -1%; HP1b chromo inh: 18%[57 µM]

How did O=C(Nc1nc(-c2ccccn2)cs1)c1cc2ccccc2o1 do in these assays?
JMJD2A Tudor inh: 25µM*; L3MBTL1 block: 20µM*; HP1b chromo inh: 31%; G9a block: -36%; BAZ2B block: 22µM*

Results for CC(=O)c1ccc(N2CCN(C(=O)C3CCN(S(=O)(=O)c4cccs4)CC3)CC2)cc1 ?
JMJD2A Tudor inh: -13%; HP1b chromo inh: -2%; G9a block: 12%[59 µM]; BAZ2B block: 4%

How did COc1ccc(/C=C2/SC(=S)N(NS(=O)(=O)c3ccccc3)C2=O)cc1 do in these assays?
JMJD2A Tudor inh: inconclusive; HP1b chromo inh: 1%; G9a block: inconclusive; BAZ2B block: -28%

What do the screens show for `Nc1nc(Nc2ccccc2Cl)cc(=O)[nH]1`?
JMJD2A Tudor inh: -9%; HP1b chromo inh: 3%; G9a block: 11%[12.7 µM]; BAZ2B block: -2%

Results for CCOC(=O)C1(Cc2ccccc2C)CCCN(Cc2cn(C)nc2C)C1 (stereo unspecified) ?
JMJD2A Tudor inh: -9%; L3MBTL1 block: 1%; HP1b chromo inh: 22%; BAZ2B block: 1%

How did Cc1c(NC(=O)C(=O)/C=C(\O)c2ccc(Br)cc2)c(=O)n(-c2ccccc2)n1C do in these assays?
JMJD2A Tudor inh: 25µM*; L3MBTL1 block: -9%; HP1b chromo inh: -17%; G9a block: inconclusive; BAZ2B block: inconclusive

What do the screens show for `CCOc1ccc(N2C(=O)CC(N3CCN(c4ccc(F)cc4)CC3)C2=O)cc1` (stereo unspecified)?
JMJD2A Tudor inh: -14%; L3MBTL1 block: -2%; HP1b chromo inh: 55%; G9a block: 45µM*; BAZ2B block: -21%

Source: PubChem BioAssay (National Center for Advancing Translational Sciences (NCATS))
